The campaign covered roughly 5,500 compounds. About 2,000 (36%) were called active. Another 18% or so got no clear call; they are omitted. Rule as the data show it: active = normalized growth mostly below about 0.91 (no sharp cut-off); inconclusive = no clear call, values can overlap the other calls; inactive = mostly above about 0.92. This is one part of the list.
Assay: chemical genetic growth profiling, strain panel (AID 1159580);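 also: tested at 20 µM; growth read once vehicle control cultures reached saturation at 30 °C; 1 = growth at the plate median or of vehicle wells; lower values mean less growth of the strain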
Conditions: growth OD

Measured: normalized growth

CC1(C)CC[C@]2(C)CC[C@]3(C)C(=CCC4[C@@]5(C)CC[C@H](O)C(C)(C)C5CC[C@]43C)C2C1 (some centres not stated)
inactive: S. cerevisiae deletion strains, locus YJL187C, strain SWE1, active compounds read low 1 | S. cerevisiae deletion strains, locus YJR066W, strain TOR1, active compounds read low 0.993 | S. cerevisiae deletion strains, locus YKL009W, strain mrt4, active compounds read low 0.988 | S. cerevisiae deletion strains, locus YKL068W, active compounds read low 0.985 | S. cerevisiae deletion strains, locus YKL085W, strain MDH1 (second series), active compounds read low 0.999 | S. cerevisiae deletion strains, locus YKL085W, strain MDH1, active compounds read low 0.999 | S. cerevisiae deletion strains, locus YKL160W, strain elf1, active compounds read low 0.987 | S. cerevisiae deletion strains, locus YKL190W, strain CNB1, active compounds read low 1 | S. cerevisiae deletion strains, locus YKR001C, strain vps1, active compounds read low 0.999 | S. cerevisiae deletion strains, locus YKR026C, strain gcn3, active compounds read low 0.989 | S. cerevisiae deletion strains, locus YKR091W, strain srl3, active compounds read low 0.993 | S. cerevisiae deletion strains, locus YLL001W, strain dnm1, active compounds read low 0.987 | S. cerevisiae deletion strains, locus YLL026W, active compounds read low 0.984 | S. cerevisiae deletion strains, locus YLL041C, strain sdh2, active compounds read low 1.01 | S. cerevisiae deletion strains, locus YLR027C, strain aat2, active compounds read low 0.98 | S. cerevisiae deletion strains, locus YLR039C, strain RIC1, active compounds read low 1.02 | S. cerevisiae deletion strains, locus YLR058C, strain SHM2, active compounds read low 1.01 | S. cerevisiae deletion strains, locus YLR102C, strain apc9, active compounds read low 1.01 | S. cerevisiae deletion strains, locus YLR113W, strain HOG1, active compounds read low 0.977 | S. cerevisiae deletion strains, locus YLR221C, strain rsa3, active compounds read low 0.987 | S. cerevisiae deletion strains, locus YLR258W, strain gsy2, active compounds read low 1.01 | S. cerevisiae deletion strains, locus YLR262C, strain YPT6 (second series), active compounds read low 1.01 | S. cerevisiae deletion strains, locus YLR268W, strain sec22, active compounds read low 1.03 | S. cerevisiae deletion strains, locus YLR320W, strain mms22, active compounds read low 0.994 | S. cerevisiae deletion strains, locus YLR342W, strain FKS1, active compounds read low 0.996 | S. cerevisiae deletion strains, locus YLR357W, strain rsc2, active compounds read low 0.971 | S. cerevisiae deletion strains, locus YLR370C, strain arc18, active compounds read low 0.999 | S. cerevisiae deletion strains, locus YLR371W, strain rom2, active compounds read low 0.973 | S. cerevisiae deletion strains, locus YLR384C, strain iki3, active compounds read low 0.967 | S. cerevisiae deletion strains, locus YLR418C, strain cdc73, active compounds read low 0.994 | S. cerevisiae deletion strains, locus YML016C, strain PPZ1, active compounds read low 1.01 | S. cerevisiae deletion strains, locus YML032C, strain rad52, active compounds read low 0.991 | S. cerevisiae deletion strains, locus YML120C, strain ndi1, active compounds read low 0.979 | S. cerevisiae deletion strains, locus YML124C, strain tub3, active compounds read low 0.984 | S. cerevisiae deletion strains, locus YMR058W, strain fet3, active compounds read low 0.988 | S. cerevisiae deletion strains, locus YMR078C, strain ctf18, active compounds read low 0.994 | S. cerevisiae deletion strains, locus YMR125W, strain sto1, active compounds read low 0.994 | S. cerevisiae deletion strains, locus YMR129W, active compounds read low 0.991 | S. cerevisiae deletion strains, locus YMR205C, strain PFK2, active compounds read low 1.01 | S. cerevisiae deletion strains, locus YMR223W, strain ubp8, active compounds read low 0.992 | S. cerevisiae deletion strains, locus YMR231W, strain pep5, active compounds read low 0.997 | S. cerevisiae deletion strains, locus YMR263W, strain SAP30, active compounds read low 0.979 | S. cerevisiae deletion strains, locus YMR307W, strain GAS1, active compounds read low 1.06 | S. cerevisiae deletion strains, locus YNL067W, strain RPL9B, active compounds read low 0.973 | S. cerevisiae deletion strains, locus YNL071W, strain lat1, active compounds read low 0.997 | S. cerevisiae deletion strains, locus YNL153C, strain GIM3, active compounds read low 0.973 | S. cerevisiae deletion strains, locus YNL183C, strain NPR1, active compounds read low 0.984 | S. cerevisiae deletion strains, locus YNL209W, strain ssb2, active compounds read low 0.975 | S. cerevisiae deletion strains, locus YNL233W, strain BNI4, active compounds read low 1.01 | S. cerevisiae deletion strains, locus YNL248C, strain rpa49, active compounds read low 0.985 | S. cerevisiae deletion strains, locus YNL250W, strain rad50, active compounds read low 0.963 | S. cerevisiae deletion strains, locus YNL271C, strain bni1, active compounds read low 0.978 | S. cerevisiae deletion strains, locus YNL298W, strain CLA4, active compounds read low 0.991 | S. cerevisiae deletion strains, locus YNL307C, strain MCK1, active compounds read low 1 | S. cerevisiae deletion strains, locus YNL322C, strain KRE1 (second series), active compounds read low 0.965 | S. cerevisiae deletion strains, locus YNR049C, strain mso1, active compounds read low 0.987 | S. cerevisiae deletion strains, locus YNR052C, strain pop2, active compounds read low 0.968 | S. cerevisiae deletion strains, locus YOL006C, strain TOP1, active compounds read low 1.14 | S. cerevisiae deletion strains, locus YOL012C, strain htz1 1.39 | S. cerevisiae deletion strains, locus YOL147C, strain pex11, active compounds read low 0.98 | S. cerevisiae deletion strains, locus YOR001W, strain rrp6, active compounds read low 1 | S. cerevisiae deletion strains, locus YOR061W, strain CKA2, active compounds read low 1.01 | S. cerevisiae deletion strains, locus YOR069W, strain VPS5, active compounds read low 1.01 | S. cerevisiae deletion strains, locus YOR070C, strain gyp1, active compounds read low 0.991 | S. cerevisiae deletion strains, locus YOR080W, strain dia2, active compounds read low 0.998 | S. cerevisiae deletion strains, locus YOR083W, strain WHI5, active compounds read low 1 | S. cerevisiae deletion strains, locus YOR106W, strain vam3, active compounds read low 0.993 | S. cerevisiae deletion strains, locus YOR136W, strain idh2, active compounds read low 0.994 | S. cerevisiae deletion strains, locus YOR144C, strain elg1, active compounds read low 0.994 | S. cerevisiae deletion strains, locus YOR184W, strain ser1, active compounds read low 1.02 | S. cerevisiae deletion strains, locus YOR231W, strain MKK1, active compounds read low 1.01 | S. cerevisiae deletion strains, locus YOR265W, strain rbl2, active compounds read low 0.996 | S. cerevisiae deletion strains, locus YOR270C, strain vph1, active compounds read low 1.05 | S. cerevisiae deletion strains, locus YOR290C, strain snf2, active compounds read low 0.989 | S. cerevisiae deletion strains, locus YOR316C, strain cot1, active compounds read low 0.993 | S. cerevisiae deletion strains, locus YPL051W, strain arl3, active compounds read low 1 | S. cerevisiae deletion strains, locus YPL078C, strain atp4, active compounds read low 1.01 | S. cerevisiae deletion strains, locus YPL106C, strain sse1, active compounds read low 0.961 | S. cerevisiae deletion strains, locus YPL240C, strain hsp82, active compounds read low 0.988 | S. cerevisiae deletion strains, locus YPL241C, strain CIN2, active compounds read low 0.992 | S. cerevisiae deletion strains, locus YPL256C, strain CLN2, active compounds read low 1.03 | S. cerevisiae deletion strains, locus YPR119W, strain clb2, active compounds read low 0.984 | S. cerevisiae deletion strains, locus YPR141C, strain kar3, active compounds read low 0.971 | S. cerevisiae deletion strains, locus YPR163C, strain tif3, active compounds read low 1 | S. cerevisiae deletion strains, locus YPR167C, strain met16, active compounds read low 0.982 | S. cerevisiae deletion strains, strain wtn01, active compounds read low 1.01 | S. cerevisiae strains, strain wild type, active compounds read low 1.02
